Several values for one entry are separate records, joined by “and”; a condition that tells them apart may be missing. Equal values may be shown once. The panel holds about 83,000 compounds, 20% with a hit somewhere; the sample as a whole holds those more often.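 Note: values are percent growth. 100 is the growth of untreated cells, values between 100 and 0 indicate rising inhibition; between -100 and 0 indicates cell death.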 A structure can be active in one record and inactive in another. Activity calls are given as the source filed them. How the source made its calls: active means growth percent below 10; inactive means the rest.
Key:
Experiment in all cases: NCI-60 one-dose screen, 48 h (100 = growth as untreated, 0 = no growth, -100 = all killed)
Details in all cases: 10 µM unless noted
NCI-H23 lung = test system: NCI-H23 lung
NCI-H226 lung = test system: NCI-H226 lung
NCI-H322M lung = test system: NCI-H322M lung
HOP-62 NSCLC = test system: HOP-62 NSCLC
NCI-H460 lung = test system: NCI-H460 lung
HOP-92 NSCLC = test system: HOP-92 NSCLC
NCI-H522 lung = test system: NCI-H522 lung
786-0 renal = test system: 786-0 renal
COLO 205 colon = test system: COLO 205 colon
A549/ATCC NSCLC = test system: A549/ATCC NSCLC

## CN1CCN(Cc2occc(=O)c2O)CCN(C)CCN(Cc2occc(=O)c2O)CC1
NCI-H23 lung
  growth: 94.6% (inactive) and 49.4% (inactive)
NCI-H226 lung
  growth: 94.7% (inactive) and 70.5% (inactive)
NCI-H322M lung
  growth: 105% (inactive) and 74.9% (inactive)
HOP-62 NSCLC
  growth: 97.1% (inactive) and 58.9% (inactive)
NCI-H460 lung
  growth: 105% (inactive) and 6.42% (active)
HOP-92 NSCLC
  growth: 83.8% (inactive) and 68.4% (inactive)
NCI-H522 lung
  growth: 104% (inactive) and 45.8% (inactive)
786-0 renal
  growth: 93.3% (inactive) and 50% (inactive)
COLO 205 colon
  growth: 102% (inactive) and 29.7% (inactive)

## COc1ccc2c(=O)cc(-c3ccccc3)[nH]c2c1
NCI-H23 lung
  growth: 34.4% (inactive) and 16.5% (inactive)
NCI-H226 lung
  growth: 57.3% (inactive) and 23.8% (inactive)
NCI-H322M lung
  growth: 66.1% (inactive) and 56.9% (inactive)
HOP-62 NSCLC
  growth: 30.1% (inactive) and 21.2% (inactive)
NCI-H460 lung
  growth: 6.58% (active) and 4.24% (active)
HOP-92 NSCLC
  growth: 53.8% (inactive)
NCI-H522 lung
  growth: -20% (active) and -68.2% (active)
A549/ATCC NSCLC
  growth: 22.6% (inactive) and 13.9% (inactive)
786-0 renal
  growth: 35.3% (inactive) and -14.1% (active)
COLO 205 colon
  growth: -19.6% (active) and -7.06% (active)

## Cc1ccc2nc3c(nc2c1)-c1cccc2cccc-3c12
NCI-H23 lung
  growth: 89.5% (inactive)
NCI-H226 lung
  growth: 86.3% (inactive)
NCI-H322M lung
  growth: 74.6% (inactive)
HOP-62 NSCLC
  growth: 101% (inactive)
NCI-H460 lung
  growth: 72.4% (inactive)
HOP-92 NSCLC
  growth: 89.8% (inactive)
NCI-H522 lung
  growth: 66.4% (inactive)
A549/ATCC NSCLC
  growth: 74.4% (inactive)
786-0 renal
  growth: 105% (inactive)
COLO 205 colon
  growth: 70.2% (inactive)

## CCN(CC)CCCC(C)Nc1cnc(C(=O)Nc2cc(F)cc3cccnc23)cn1 (configuration not stated)
NCI-H23 lung
  growth: 81.4% (inactive) and -25.1% (active)
NCI-H226 lung
  growth: 85.1% (inactive) and 49.5% (inactive)
NCI-H322M lung
  growth: 63.8% (inactive) and 0.121% (active)
HOP-62 NSCLC
  growth: 64.1% (inactive) and -14.1% (active)
NCI-H460 lung
  growth: 69.5% (inactive) and -75.9% (active)
HOP-92 NSCLC
  growth: 37.5% (inactive) and -76.6% (active)
NCI-H522 lung
  growth: 52.7% (inactive) and -59.4% (active)
786-0 renal
  growth: 68.4% (inactive) and -55.1% (active)
COLO 205 colon
  growth: 3.11% (active) and -50.9% (active)

## CCN(CC)CCNc1cc(-c2cccc(OC(F)(F)F)c2)nc2ccc(N3CCCC3)cc12
NCI-H23 lung
  growth: 65.9% (inactive) and -7.71% (active) and 34.2% (inactive)
NCI-H226 lung
  growth: 74.3% (inactive) and 47.8% (inactive) and 63.7% (inactive)
NCI-H322M lung
  growth: 29.2% (inactive) and 18.9% (inactive) and 58.3% (inactive)
HOP-62 NSCLC
  growth: 51.6% (inactive) and 3.4% (active) and 34.8% (inactive)
NCI-H460 lung
  growth: 27.2% (inactive) and 0.777% (active) and 11.8% (inactive)
HOP-92 NSCLC
  growth: -83.3% (active) and -7.78% (active) and 20.8% (inactive)
NCI-H522 lung
  growth: 60.8% (inactive) and -30.5% (active) and 23% (inactive)
A549/ATCC NSCLC
  growth: 55% (inactive) and 3.66% (active) and 29.9% (inactive)
786-0 renal
  growth: -59.9% (active) and 1.27% (active) and 21.2% (inactive)
COLO 205 colon
  growth: 32.5% (inactive) and -76.5% (active) and -46.9% (active)

## CN(C)c1ccc2nc3ccc(N)cc3[n+](-c3ccccc3)c2c1
NCI-H23 lung
  growth: 10.4% (inactive) and 20.6% (inactive)
NCI-H226 lung
  growth: 54.7% (inactive) and 72.4% (inactive)
NCI-H322M lung
  growth: 66.1% (inactive) and 40.3% (inactive)
HOP-62 NSCLC
  growth: 12.6% (inactive) and 42.7% (inactive)
NCI-H460 lung
  growth: 9.65% (active) and 9.63% (active)
HOP-92 NSCLC
  growth: -3.42% (active) and 38.1% (inactive)
NCI-H522 lung
  growth: 14.1% (inactive)
A549/ATCC NSCLC
  growth: 62.1% (inactive) and -27.6% (active)
786-0 renal
  growth: 56.3% (inactive) and 38.7% (inactive)
COLO 205 colon
  growth: -62.8% (active) and -12.6% (active)

## ClC/C=C/CSc1ncnc2nc[nH]c12
NCI-H23 lung
  growth: 101% (inactive) and 102% (inactive)
NCI-H226 lung
  growth: 98.9% (inactive) and 123% (inactive)
NCI-H322M lung
  growth: 110% (inactive)
HOP-62 NSCLC
  growth: 91.9% (inactive) and 108% (inactive)
NCI-H460 lung
  growth: 105% (inactive) and 106% (inactive)
HOP-92 NSCLC
  growth: 104% (inactive)
NCI-H522 lung
  growth: 102% (inactive) and 77.3% (inactive)
A549/ATCC NSCLC
  growth: 101% (inactive) and 104% (inactive)
786-0 renal
  growth: 106% (inactive) and 102% (inactive)
COLO 205 colon
  growth: 109% (inactive) and 116% (inactive)

## COC(=O)/C=C/c1cc(O)c2c(c1)C(C(=O)OC)C(c1ccc(O)c(O)c1)O2 (configuration not stated)
NCI-H23 lung
  growth: 30.8% (inactive) and 27.3% (inactive)
NCI-H226 lung
  growth: 57.1% (inactive) and 39.7% (inactive)
NCI-H322M lung
  growth: 72.7% (inactive) and 55.8% (inactive)
HOP-62 NSCLC
  growth: 45.8% (inactive) and 37.5% (inactive)
NCI-H460 lung
  growth: 28% (inactive) and 17.7% (inactive)
HOP-92 NSCLC
  growth: 16.5% (inactive) and -0.331% (active)
NCI-H522 lung
  growth: 1.09% (active) and 0.933% (active)
A549/ATCC NSCLC
  growth: 31.5% (inactive) and 20.3% (inactive)
786-0 renal
  growth: 17% (inactive) and 15% (inactive)
COLO 205 colon
  growth: 58.5% (inactive) and 41% (inactive)

## CN(C)CCC(=O)c1ccc(Cl)cc1
NCI-H23 lung
  growth: 109% (inactive) and 86.8% (inactive)
NCI-H226 lung
  growth: 99.3% (inactive) and 110% (inactive)
NCI-H322M lung
  growth: 110% (inactive) and 116% (inactive)
HOP-62 NSCLC
  growth: 112% (inactive) and 115% (inactive)
NCI-H460 lung
  growth: 113% (inactive) and 114% (inactive)
HOP-92 NSCLC
  growth: 86.4% (inactive) and 124% (inactive)
NCI-H522 lung
  growth: 79.8% (inactive) and -84.6% (active)
786-0 renal
  growth: 104% (inactive) and 106% (inactive)
COLO 205 colon
  growth: 121% (inactive) and 118% (inactive)

## O=C1OC(Oc2ccc(Br)cc2)(c2ccccc2)c2ccccc21 (configuration not stated)
NCI-H23 lung
  growth: 91.1% (inactive) and 80.5% (inactive)
NCI-H226 lung
  growth: 75.6% (inactive) and 83.7% (inactive)
NCI-H322M lung
  growth: 99.3% (inactive) and 127% (inactive)
HOP-62 NSCLC
  growth: 113% (inactive) and 107% (inactive)
HOP-92 NSCLC
  growth: 95.7% (inactive) and 65.6% (inactive)
NCI-H522 lung
  growth: 69% (inactive)
A549/ATCC NSCLC
  growth: 82.6% (inactive) and 88% (inactive)
786-0 renal
  growth: 101% (inactive) and 73.2% (inactive)
COLO 205 colon
  growth: 105% (inactive) and 111% (inactive)

## COc1ccc2ccccc2c1/C=N/N1CCCCC1
NCI-H23 lung
  growth: 97.2% (inactive)
NCI-H226 lung
  growth: 102% (inactive)
NCI-H322M lung
  growth: 105% (inactive)
HOP-62 NSCLC
  growth: 101% (inactive)
HOP-92 NSCLC
  growth: 67.8% (inactive)
NCI-H522 lung
  growth: 86.9% (inactive)
A549/ATCC NSCLC
  growth: 95.7% (inactive)
786-0 renal
  growth: 96.1% (inactive)
COLO 205 colon
  growth: 102% (inactive)

## CC(C)Oc1ccc2cc(-c3nn(CC4CCNCC4)c4ncnc(N)c34)ccc2c1
NCI-H23 lung
  growth: 67.3% (inactive) and 42.6% (inactive)
NCI-H226 lung
  growth: 97.6% (inactive) and 63.7% (inactive)
NCI-H322M lung
  growth: 89.8% (inactive) and 53.9% (inactive)
HOP-62 NSCLC
  growth: 79.8% (inactive) and 53.2% (inactive)
HOP-92 NSCLC
  growth: 66.1% (inactive) and -1.47% (active)
NCI-H522 lung
  growth: 87.2% (inactive) and -28% (active)
A549/ATCC NSCLC
  growth: 80.1% (inactive) and 16.9% (inactive)
786-0 renal
  growth: 89.3% (inactive) and -32.9% (active)
COLO 205 colon
  growth: 74.4% (inactive) and -47.7% (active)

## CCN(CC)CCCC(CNc1ccnc2cc(Cl)ccc12)c1ccc(Cl)cc1 (configuration not stated)
NCI-H23 lung
  growth: 48.9% (inactive) and 54.3% (inactive)
NCI-H226 lung
  growth: 4.19% (active) and 25.2% (inactive)
NCI-H322M lung
  growth: -33.5% (active) and 46.5% (inactive)
HOP-62 NSCLC
  growth: 4.57% (active) and 88.8% (inactive)
NCI-H460 lung
  growth: 24.3% (inactive) and -63.6% (active)
HOP-92 NSCLC
  growth: -51.5% (active) and -68.6% (active)
NCI-H522 lung
  growth: -49.4% (active) and -59.6% (active)
786-0 renal
  growth: -83.4% (active) and -97.3% (active)
COLO 205 colon
  growth: -61.9% (active) and -85.6% (active)

## CC(/C=N/N1C(=O)c2ccccc2C1=O)c1ccccc1 (configuration not stated)
NCI-H23 lung
  growth: 108% (inactive)
NCI-H226 lung
  growth: 90.6% (inactive)
NCI-H322M lung
  growth: 98.1% (inactive)
HOP-62 NSCLC
  growth: 112% (inactive)
NCI-H460 lung
  growth: 108% (inactive)
NCI-H522 lung
  growth: 104% (inactive)
A549/ATCC NSCLC
  growth: 88.3% (inactive)
786-0 renal
  growth: 102% (inactive)
COLO 205 colon
  growth: 114% (inactive)

## CCCCCCCCCCCCOc1ccccc1C=O
NCI-H23 lung
  growth: 100% (inactive)
NCI-H226 lung
  growth: 95.4% (inactive)
NCI-H322M lung
  growth: 114% (inactive)
HOP-62 NSCLC
  growth: 85.3% (inactive)
NCI-H460 lung
  growth: 102% (inactive)
NCI-H522 lung
  growth: 91.3% (inactive)
A549/ATCC NSCLC
  growth: 93.3% (inactive)
786-0 renal
  growth: 109% (inactive)
COLO 205 colon
  growth: 109% (inactive)

## Nc1ccccc1SC1CC(=O)N(c2cccc3ccccc23)C1=O (configuration not stated)
NCI-H23 lung
  growth: 101% (inactive)
NCI-H226 lung
  growth: 83.6% (inactive)
NCI-H322M lung
  growth: 97% (inactive)
HOP-62 NSCLC
  growth: 90.5% (inactive)
NCI-H460 lung
  growth: 99.3% (inactive)
786-0 renal
  growth: 101% (inactive)
COLO 205 colon
  growth: 105% (inactive)

## O[C@H](c1cc(C(F)(F)F)nc2c(C(F)(F)F)cccc12)[C@@H]1CCCCN1
NCI-H23 lung
  growth: 79.2% (inactive) and 77.8% (inactive)
NCI-H226 lung
  growth: 93.5% (inactive) and 58.9% (inactive)
NCI-H322M lung
  growth: 68.6% (inactive) and 52% (inactive)
HOP-62 NSCLC
  growth: 71.3% (inactive) and 74.6% (inactive)
NCI-H460 lung
  growth: 27.7% (inactive) and 23.6% (inactive)
HOP-92 NSCLC
  growth: 9.97% (active) and -8.33% (active)
NCI-H522 lung
  growth: 58.4% (inactive) and 22.8% (inactive)
786-0 renal
  growth: 42.4% (inactive) and 56.6% (inactive)
COLO 205 colon
  growth: 62.3% (inactive) and 60.5% (inactive)
